Source: the supplement of paper PMC11417369
In all, about 25,000 sequences were measured (“ln(normalized median fluorescence intensity)”: median about 6.7, highest 2% from about 10 on). For the sample, the highest values were picked, then their nearest neighbours and some sequences at random.

What follows are sequences tested on PfHDP1 homeodomain (GST-tagged) (assay: gcPBM binding intensity (ln(normalized median fluorescence intensity)); higher = stronger DNA binding).
How it was run: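 Binding intensity is defined as the maximum Masliner-normalised natural-log median intensity across replicate spots for either probe orientation. It was measured on an Agilent 4 × 180k array of primer-extended double-stranded 36-bp intergenic genomic probes and negative controls, to which GST-tagged P. falciparum DNA-binding domains made in E. coli were applied for 1 h in 1× PBS with 1% milk, 0.2 mg/ml BSA, 0.5% salmon testes DNA and 0.03% Triton X-100. Detection was by Alexa488 anti-GST antibody and scanning at 488 nm.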
“TTAAATTACTAATGTGCACACATACTAACGTTTAAA [CACACA_site3573]” was tested, and the “gcPBM binding intensity (ln)” value was 11.
In the case of “ATGTCTACAGTTTTTGCACACATATAAATAAAAAAA [CACACA_site3600]”, the “gcPBM binding intensity (ln)” value is reported as 10.3.
With “TACAGATATTATTGCACACATATAAAATACCCCCAA [CACACA_site6014]” the “gcPBM binding intensity (ln)” value was 10.4.
“GAATATAATCTGTATTGTACGAAAGTTGAACACTTG [XGTACX_site8895]” was tested, and the “gcPBM binding intensity (ln)” value was 6.3.
“TATACATACTCACCCACACACAAAAAAAAAAAAAAA [CACACA_site862]” was tested, and the “gcPBM binding intensity (ln)” value was 6.43.
“TATTTGAAAGCCAATTGTACTTTAGTTTTTGAAACA [XGTACX_site5542]” was tested, and the “gcPBM binding intensity (ln)” value was 5.98.
“AAATAAAAAGGGTGCACACAAAAATATATATATATA [CACACA_site1728]” was tested, and the “gcPBM binding intensity (ln)” value was 10.4.
With “TATAAAGATATAAATGCACACGTATTAAAAAAAAAA [CACACA_site8223]” the “gcPBM binding intensity (ln)” value was 8.22.
“ATATACTTATATATTGCACACATCTAATATTTTGAA [CACACA_site3165]” was tested, and the “gcPBM binding intensity (ln)” value was 10.5.
“AAAAAAAAAAAGCACACACACATATGAGTATATATA [CACACA_site4683]” was tested, and the “gcPBM binding intensity (ln)” value was 6.91.
“ATATTAATAATATATACACACATAAGTATTGTATAT [CACACA_site4095]” was tested, and the “gcPBM binding intensity (ln)” value was 6.46.
“TATATATATATATATACACACATATACATATTGTTT [CACACA_site3499]” was tested, and the “gcPBM binding intensity (ln)” value was 9.37.
“ATGCATCATTTATTTGCACACCTATTATATACTTTT [CACACA_site2097]” was tested, and the “gcPBM binding intensity (ln)” value was 10.1.
“TAAGAATAATGACATAGTACAATTTAATAGATCTAA [XGTACX_site3670]” was tested, and the “gcPBM binding intensity (ln)” value was 6.01.
For “ACAACAAAAATAAGCACACACAAATATACATACATA [CACACA_site7664]”, the “gcPBM binding intensity (ln)” value was 6.55.
In the case of “ATGCAAATAATATAAAGTACACAACATCGCCCAAAG [XGTACX_site1825]”, the “gcPBM binding intensity (ln)” value is reported as 7.
With “TGTATGTTTGGGTGCACACATAAATATTATATATAG [CACACA_site3397]” the “gcPBM binding intensity (ln)” value was 10.2.
“AAATAATATGTAATCAAATTCACCAAACGAAAAAAA [TGCATGCA_negctrl_site33]” was tested, and the “gcPBM binding intensity (ln)” value was 6.59.
For AATATTTTATTTTGGGTGCAAAAGAATATTATTTCA, the “gcPBM binding intensity (ln)” value was 9.49.
In the case of “TCTTATTAAAATATTTATATAGGTAATCACAATATT [GTGCAC_negctrl_site568]”, the “gcPBM binding intensity (ln)” value is reported as 6.37.
For “ATATATATATATATATGTACATATTTATATTGTAAA [XGTACX_site8878]”, the “gcPBM binding intensity (ln)” value was 9.35.
“AAAATTAATGTTGGTTGTACAAAAATTAAATATGGT [XGTACX_site66]” was tested, and the “gcPBM binding intensity (ln)” value was 6.85.
With “TTTTTTTTGTTCATTGTGCACATTGCTTGCATGGAA [GTGCAC_site9693]” the “gcPBM binding intensity (ln)” value was 10.8.
In the case of “TATTATAATTTTATATGTACACATATATAAATATAT [XGTACX_site4054]”, the “gcPBM binding intensity (ln)” value is reported as 6.29.
For “ATATAAACACTGAATGCATGCACATATATATATATA [TGCATGCA_site940]”, the “gcPBM binding intensity (ln)” value was 9.37.
“TATAAAAAATAAAAAGTTTAATGAATATTTCTTTTA [TGCATGCA_negctrl_site379]” was tested, and the “gcPBM binding intensity (ln)” value was 5.53.
In the case of “AAAAGATAATTATGCACACACACACCCAGACACAAC [CACACA_site5428]”, the “gcPBM binding intensity (ln)” value is reported as 10.4.
For “TAAGGAAAAAATTATAGTACATAATAAATGTATATA [XGTACX_site8328]”, the “gcPBM binding intensity (ln)” value was 6.15.
“TTTTTTTATATAGACACAAAAGAAAATTACATATAC [CACACA_negctrl_site235]” was tested, and the “gcPBM binding intensity (ln)” value was 6.49.
In the case of “AATACTAAAAAGTGTACACATACATAAAAAATTGCA [CACACA_site5620]”, the “gcPBM binding intensity (ln)” value is reported as 7.24.
In the case of “TGGCACTAAAAAAATAAACACACAGATTTATATAAT [CACACA_site8386]”, the “gcPBM binding intensity (ln)” value is reported as 6.51.
“ACACATATGCATATATGTACATAATATATTAAACTT [XGTACX_site5975]” was tested, and the “gcPBM binding intensity (ln)” value was 6.76.
“GTAGGCATTAAAAAATGTACAAAATATTATGAATTG [XGTACX_site1615]” was tested, and the “gcPBM binding intensity (ln)” value was 6.32.
For AGGTATATATTACAAGTGCACTGTAAAATTAAAATT, the “gcPBM binding intensity (ln)” value was 10.5.
In the case of TTTTTTAAATTTAAAGTGCATTATTATATATTTGTA, the “gcPBM binding intensity (ln)” value is reported as 8.5.
In the case of “TATGTGCACCCATGTACATGCGGACATATGTTATAT [TGCATGCA_site383]”, the “gcPBM binding intensity (ln)” value is reported as 10.6.
In the case of “ATCAACATCTAACATTGTACATGTGATGTGTAAAAG [XGTACX_site547]”, the “gcPBM binding intensity (ln)” value is reported as 6.69.
“TAATAAATAAAAACATGTACATATATACATATATGT [XGTACX_site485]” was tested, and the “gcPBM binding intensity (ln)” value was 6.35.
With “TAAATGTCCTTATTTGCACACACACCCATAAGAAAT [CACACA_site3185]” the “gcPBM binding intensity (ln)” value was 10.4.
With “AAAATTTAATATAATGCACACATAAAAAAAAAAAAT [CACACA_site8425]” the “gcPBM binding intensity (ln)” value was 10.4.
In the case of “ATACATATATATGTGTGTACATATGTGTATACATTT [XGTACX_site6544]”, the “gcPBM binding intensity (ln)” value is reported as 6.84.
With “TTTAAATTTTAATATGCACACAAAATGTTATATTAA [CACACA_site8015]” the “gcPBM binding intensity (ln)” value was 9.9.
In the case of “CTTTTTTTTTTTTTTGCACACACATATATAAATATA [CACACA_site3950]”, the “gcPBM binding intensity (ln)” value is reported as 10.6.
For “TATATATTTCGGTGTGCACACTTTTTATTTTTATCC [CACACA_site1726]”, the “gcPBM binding intensity (ln)” value was 10.7.
In the case of TATAAATTAAAATGTGTGCACTAAATTGAAATAGAA, the “gcPBM binding intensity (ln)” value is reported as 10.6.
“ATTATGCACCAACACACACACACACCCCTAAAAAAT [CACACA_site2568]” was tested, and the “gcPBM binding intensity (ln)” value was 11.5.
